Active and inactive are the calls of the source. How the source made its calls: active means hit-call score of the fitted dose curve at least 0.9, where 1 is the maximum; inactive means score below 0.9.
Key:
[1] = ATG_PBREM_CIS: Attagene CIS-FACTORIAL HepG2 Assay for human Phenobarbital-responsive Enhancer Module (PBREM) (AID 2282955); settings: HepG2 PBREM cis-reporter, Attagene multiplexed transcription; actives raise or lower the signal
Summary of the method: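 Fluorescence of labelled reporter cDNA fragments, resolved by capillary electrophoresis, gives mRNA induction in transfected HepG2 cells treated for 24 h; DMSO serves as negative control and baseline.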

[2] = target: Paired box protein Pax-6 (Homo sapiens) (UniProt P26367); assay: ATG_Pax6_CIS: Attagene CIS-FACTORIAL HepG2 Assay for human Paired Box 6 (PAX6) (AID 2282956); settings: HepG2 CIS-FACTORIAL PAX6 reporter transcription, RNA readout; actives raise or lower the signal
Chain of Paired box protein Pax-6 (Homo sapiens) (P26367 whole entry, looked up): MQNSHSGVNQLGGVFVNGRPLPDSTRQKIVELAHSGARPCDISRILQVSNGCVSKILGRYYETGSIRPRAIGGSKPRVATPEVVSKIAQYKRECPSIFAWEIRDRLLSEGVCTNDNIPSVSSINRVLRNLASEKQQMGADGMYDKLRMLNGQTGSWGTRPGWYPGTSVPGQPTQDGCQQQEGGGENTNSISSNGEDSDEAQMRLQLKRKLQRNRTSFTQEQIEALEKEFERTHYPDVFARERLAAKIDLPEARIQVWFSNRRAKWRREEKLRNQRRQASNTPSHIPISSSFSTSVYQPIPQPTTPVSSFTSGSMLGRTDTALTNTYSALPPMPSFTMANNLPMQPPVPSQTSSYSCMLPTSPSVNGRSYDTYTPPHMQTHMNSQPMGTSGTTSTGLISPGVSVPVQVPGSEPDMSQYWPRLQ
Summary of the method: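 Fluorescent RT-PCR products separated by capillary electrophoresis report PAX6-linked promoter mRNA in HepG2 cells 24 h post-dose. Curves fitted bidirectionally, DMSO as negative control.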

[3] = ATG_PXRE_CIS: Attagene CIS-FACTORIAL HepG2 Assay for human Pregnane X Receptor Element (PXRE) (AID 2282957); settings: HepG2 Attagene CIS-FACTORIAL PXRE reporter, mRNA; actives raise or lower the signal
Summary of the method: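 Bidirectional activity, baselined to DMSO, derived from reporter mRNA fluorescence (RT-PCR plus capillary electrophoresis) in HepG2 cells bearing cis-promoter reporter units, 24 h exposure.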

[4] = ATG_RORE_CIS: Attagene CIS-FACTORIAL HepG2 Assay for human RAR-related Orphan Receptor Element (RORE) (AID 2282959); settings: HepG2 Attagene cis-factorial RORE reporter, mRNA; actives raise or lower the signal
Summary of the method: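 Cells were HepG2 carrying transfected cis-regulated reporter constructs, dosed for 24 hours. Total RNA was reverse-transcribed and reporter cDNA amplified, fluorescently labeled and sized by capillary electrophoresis. Activity was fitted bidirectionally relative to DMSO.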

[5] = ATG_Sox_CIS: Attagene CIS-FACTORIAL HepG2 Assay for human SRY-box transcription factor (SOX) (AID 2282960); settings: HepG2 Attagene cis-factorial SOX reporter, mRNA; actives raise or lower the signal
Summary of the method: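 Transient MRTU transfection of HepG2; 24 h compound incubation; TriZol RNA, oligo(dT) RT, PCR, 6-FAM primer extension, HpaI cut, CE. Bidirectional fit, DMSO = baseline.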

[6] = target: Transcription factor Sp1 (Homo sapiens) (UniProt P08047); assay: ATG_Sp1_CIS: Attagene CIS-FACTORIAL HepG2 Assay for human Specificity Protein 1 (Sp1) (AID 2282961); settings: HepG2 Sp1 cis-reporter transcription, actives raise or lower the signal
Chain of Transcription factor Sp1 (Homo sapiens) (P08047 whole entry, looked up): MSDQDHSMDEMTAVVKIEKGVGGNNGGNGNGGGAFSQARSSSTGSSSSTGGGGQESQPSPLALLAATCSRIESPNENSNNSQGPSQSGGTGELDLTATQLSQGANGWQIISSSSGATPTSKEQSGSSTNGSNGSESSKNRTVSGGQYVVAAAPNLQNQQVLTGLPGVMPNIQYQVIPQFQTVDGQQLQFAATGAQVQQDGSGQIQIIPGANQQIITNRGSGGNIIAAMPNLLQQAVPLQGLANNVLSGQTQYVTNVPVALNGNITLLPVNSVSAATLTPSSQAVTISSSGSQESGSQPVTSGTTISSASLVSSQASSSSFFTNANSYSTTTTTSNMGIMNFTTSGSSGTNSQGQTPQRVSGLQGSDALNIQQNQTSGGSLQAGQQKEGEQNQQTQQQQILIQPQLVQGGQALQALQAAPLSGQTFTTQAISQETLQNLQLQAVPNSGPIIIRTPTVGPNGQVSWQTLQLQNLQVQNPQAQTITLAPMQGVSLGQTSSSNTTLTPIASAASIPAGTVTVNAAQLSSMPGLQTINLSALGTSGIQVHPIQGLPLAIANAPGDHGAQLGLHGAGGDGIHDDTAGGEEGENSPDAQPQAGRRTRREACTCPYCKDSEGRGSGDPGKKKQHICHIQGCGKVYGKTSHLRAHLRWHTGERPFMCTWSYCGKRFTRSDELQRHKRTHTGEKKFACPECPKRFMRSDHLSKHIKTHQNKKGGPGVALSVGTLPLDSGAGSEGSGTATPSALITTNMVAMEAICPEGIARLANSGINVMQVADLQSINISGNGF
Summary of the method: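 Endogenous Sp1 activity was gauged in human liver HepG2 cells bearing transfected reporter units under a cis-regulating promoter. After 24 h dosing, reporter mRNA was quantified by RT-PCR with capillary electrophoresis, and activity fitted bidirectionally versus DMSO.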

[7] = ATG_SREBP_CIS: Attagene CIS-FACTORIAL HepG2 Assay for human Sterol Regulatory Element Binding (SREBP) (AID 2282962); settings: HepG2 Attagene cis-factorial SREBP reporter, mRNA; actives raise or lower the signal
Summary of the method: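 Endogenous factor activity is measured in HepG2 through multiplexed reporter units under cis-element control. Following a 24 h incubation, reporter transcripts are reverse-transcribed, PCR-amplified and sized by capillary electrophoresis; activity is fitted in both directions relative to DMSO.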

[8] = target: Signal transducer and activator of transcription 3 (Homo sapiens) (UniProt P40763); assay: ATG_STAT3_CIS: Attagene CIS-FACTORIAL HepG2 Assay for human Signal Transducer and Activator of Transcription 3 (STAT3) (AID 2282963); settings: HepG2, Attagene cis-factorial STAT3 reporter transcription; actives raise or lower the signal
Chain of Signal transducer and activator of transcription 3 (Homo sapiens) (P40763 whole entry, looked up): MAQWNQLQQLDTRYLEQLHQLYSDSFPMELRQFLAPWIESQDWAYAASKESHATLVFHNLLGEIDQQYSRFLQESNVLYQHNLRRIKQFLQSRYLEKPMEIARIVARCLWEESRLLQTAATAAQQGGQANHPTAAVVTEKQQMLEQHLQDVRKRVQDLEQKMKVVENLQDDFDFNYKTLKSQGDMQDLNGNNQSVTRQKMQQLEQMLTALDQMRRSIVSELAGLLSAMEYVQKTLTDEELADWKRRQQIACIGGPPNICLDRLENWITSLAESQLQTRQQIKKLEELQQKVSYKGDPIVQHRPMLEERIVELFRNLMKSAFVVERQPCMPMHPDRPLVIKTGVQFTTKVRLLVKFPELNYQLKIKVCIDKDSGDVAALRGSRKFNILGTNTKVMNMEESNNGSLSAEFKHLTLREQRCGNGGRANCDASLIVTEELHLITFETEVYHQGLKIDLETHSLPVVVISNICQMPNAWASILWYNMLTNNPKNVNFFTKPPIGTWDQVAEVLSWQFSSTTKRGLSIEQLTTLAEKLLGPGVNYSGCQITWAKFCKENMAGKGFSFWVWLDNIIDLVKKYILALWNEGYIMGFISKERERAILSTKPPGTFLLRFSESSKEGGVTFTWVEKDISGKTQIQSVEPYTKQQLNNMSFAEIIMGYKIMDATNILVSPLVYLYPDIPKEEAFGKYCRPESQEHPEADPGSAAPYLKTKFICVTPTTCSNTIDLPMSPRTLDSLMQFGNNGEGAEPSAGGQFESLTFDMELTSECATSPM
Summary of the method: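 Readout is reporter transcript quantified by RT-PCR and capillary electrophoresis, with 6-FAM primer extension and HpaI digestion. Total RNA is taken 24 h after dosing transiently transfected HepG2 carrying cis-regulated reporter units. Bidirectional fit against DMSO.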

[9] = ATG_TA_CIS: Attagene CIS-FACTORIAL HepG2 Assay for human TA Basal Promoter (AID 2282964); settings: HepG2 Attagene CIS-factorial TA basal promoter reporter; actives raise or lower the signal
Summary of the method: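 Multiplexed mRNA reporter assay, HepG2, 24 h. Reporter cDNA amplified, 6-FAM primer-extended, HpaI-cut, CE-sized; DMSO = negative control and baseline.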

Row | Compound | outcome [1] | outcome [2] | AC50 [3] | outcome [4] | outcome [5] | outcome [6] | outcome [7] | outcome [8] | outcome [9] | outcome [3] | AC50 [5] | AC50 [6] | AC50 [7] | AC50 [9] | AC50 [1]
1 | C=CC(=O)OCCCCCCCCCC | inactive | inactive | 26.4 µM (active) | inactive | inactive | inactive | inactive | inactive | inactive |  |  |  |  |  | 
2 | CCCCOC(=O)C(C)CC (stereo unspecified) | inactive | inactive | 27.1 µM (active) | inactive | inactive | inactive | inactive | inactive | inactive |  |  |  |  |  | 
3 | CCCCCCO | inactive | inactive |  | inactive | inactive | inactive | inactive | inactive | inactive | inactive |  |  |  |  | 
4 | CCN1CCCC1=O | inactive | inactive |  | inactive |  | inactive | inactive | inactive | inactive | inactive |  |  |  |  | 
5 | N#CC1(N)CCCCC1 | inactive | inactive |  | inactive | inactive | inactive | inactive | inactive | inactive | inactive |  |  |  |  | 
6 | CC1(C)[C@@H]2CC[C@@]1(C)C(=O)C2 | inactive | inactive |  | inactive | inactive | inactive | inactive | inactive | inactive | inactive |  |  |  |  | 
7 | CC=C(C)C=CC=C(C)C | inactive | inactive | 6.96 µM (active) | inactive | inactive | inactive | inactive | inactive | inactive |  |  |  |  |  | 
8 | CC1=C(O)C(=O)C(C)O1 (stereo unspecified) | inactive | inactive |  | inactive | inactive | inactive | inactive | inactive | inactive | inactive |  |  |  |  | 
9 | CN(C)Cc1cc(CN(C)C)c(O)c(CN(C)C)c1 | inactive | inactive |  | inactive | inactive | inactive | inactive | inactive | inactive | inactive |  |  |  |  | 
10 | CCCCCCCOC(=O)c1ccc(O)cc1 | inactive | inactive |  | inactive |  |  | inactive | inactive | inactive | inactive | 33.4 µM (active) | 33.4 µM (active) |  |  | 
11 | C=C(C)OC(C)=O | inactive | inactive |  | inactive | inactive | inactive | inactive | inactive | inactive | inactive |  |  |  |  | 
12 | CC(C)CO | inactive | inactive |  | inactive | inactive | inactive | inactive | inactive | inactive | inactive |  |  |  |  | 
13 | CC(C)=CCl | inactive | inactive |  | inactive | inactive | inactive | inactive | inactive | inactive | inactive |  |  |  |  | 
14 | CCCC=C(C=O)CC | inactive | inactive | 7.92 µM (active) | inactive | inactive | inactive | inactive | inactive | inactive |  |  |  |  |  | 
15 | CCCC(CC)c1ccccc1 (stereo unspecified) | inactive | inactive | 36.2 µM (active) | inactive | inactive |  |  | inactive | inactive |  |  | 180 µM (active) | 164 µM (active) |  | 
16 | O=C(C=Cc1ccccc1)OCCc1ccccc1 | inactive | inactive | 12.8 µM (active) | inactive | inactive | inactive | inactive | inactive |  |  |  |  |  | 53.9 µM (active) | 
17 | CC(C)CCOCc1ccccc1 | inactive | inactive |  | inactive | inactive | inactive | inactive | inactive | inactive | inactive |  |  |  |  | 
18 | CCCc1ccc(O)c(OC)c1 | inactive | inactive |  | inactive | inactive | inactive | inactive | inactive | inactive | inactive |  |  |  |  | 
19 | CC(=O)c1ccccc1O | inactive | inactive |  | inactive | inactive | inactive | inactive | inactive | inactive | inactive |  |  |  |  | 
20 | O=C1CCCCCCCCCCCN1 | inactive | inactive | 8.77 µM (active) | inactive | inactive | inactive | inactive | inactive | inactive |  |  |  |  |  | 
21 | CC(=O)OC(C)c1ccccc1 (stereo unspecified) | inactive | inactive | 37.6 µM (active) | inactive | inactive | inactive | inactive | inactive | inactive |  |  |  |  |  | 
22 | CCCCOCC(C)O (stereo unspecified) | inactive | inactive |  | inactive | inactive | inactive | inactive | inactive | inactive | inactive |  |  |  |  | 
23 | CCCCC1C(=O)N(c2ccccc2)N(c2ccccc2)C1=O | inactive | inactive | 1.44 µM (active) | inactive | inactive | inactive | inactive | inactive | inactive |  |  |  |  |  | 
24 | CCCCOCCOC(=O)COc1ccc(Cl)cc1Cl | inactive | inactive | 39.9 µM (active) | inactive | inactive | inactive | inactive | inactive | inactive |  |  |  |  |  | 
25 | Clc1cc(Cl)c(Cl)c(Cl)c1Cl |  | inactive | 27.6 µM (active) | inactive |  | inactive | inactive | inactive | inactive |  |  |  |  |  | 66.2 µM (active)
26 | CC(C)=CCCC(C)=CC#N | inactive | inactive | 25.5 µM (active) | inactive | inactive | inactive | inactive | inactive | inactive |  |  |  |  |  | 
27 | CCCCNC(=S)NCCCC | inactive | inactive | 38 µM (active) | inactive | inactive | inactive | inactive | inactive | inactive |  |  |  |  |  | 

— PubChem BioAssay (EPA / NIEHS)
